Sampled rows, rich in hits. Any-hit rate of the full collection: about 3.5%.
mHTT CaM bind: mHTT-calmodulin interaction abrogation | P42858 | AlphaScreen His-mHTT/GST-CaM binding, luminescence | inhibition, % at 15 µM | actives 3.6% (n = 190,000) | AID 1671202
Target sequence (P42858 whole entry, looked up, change not shown): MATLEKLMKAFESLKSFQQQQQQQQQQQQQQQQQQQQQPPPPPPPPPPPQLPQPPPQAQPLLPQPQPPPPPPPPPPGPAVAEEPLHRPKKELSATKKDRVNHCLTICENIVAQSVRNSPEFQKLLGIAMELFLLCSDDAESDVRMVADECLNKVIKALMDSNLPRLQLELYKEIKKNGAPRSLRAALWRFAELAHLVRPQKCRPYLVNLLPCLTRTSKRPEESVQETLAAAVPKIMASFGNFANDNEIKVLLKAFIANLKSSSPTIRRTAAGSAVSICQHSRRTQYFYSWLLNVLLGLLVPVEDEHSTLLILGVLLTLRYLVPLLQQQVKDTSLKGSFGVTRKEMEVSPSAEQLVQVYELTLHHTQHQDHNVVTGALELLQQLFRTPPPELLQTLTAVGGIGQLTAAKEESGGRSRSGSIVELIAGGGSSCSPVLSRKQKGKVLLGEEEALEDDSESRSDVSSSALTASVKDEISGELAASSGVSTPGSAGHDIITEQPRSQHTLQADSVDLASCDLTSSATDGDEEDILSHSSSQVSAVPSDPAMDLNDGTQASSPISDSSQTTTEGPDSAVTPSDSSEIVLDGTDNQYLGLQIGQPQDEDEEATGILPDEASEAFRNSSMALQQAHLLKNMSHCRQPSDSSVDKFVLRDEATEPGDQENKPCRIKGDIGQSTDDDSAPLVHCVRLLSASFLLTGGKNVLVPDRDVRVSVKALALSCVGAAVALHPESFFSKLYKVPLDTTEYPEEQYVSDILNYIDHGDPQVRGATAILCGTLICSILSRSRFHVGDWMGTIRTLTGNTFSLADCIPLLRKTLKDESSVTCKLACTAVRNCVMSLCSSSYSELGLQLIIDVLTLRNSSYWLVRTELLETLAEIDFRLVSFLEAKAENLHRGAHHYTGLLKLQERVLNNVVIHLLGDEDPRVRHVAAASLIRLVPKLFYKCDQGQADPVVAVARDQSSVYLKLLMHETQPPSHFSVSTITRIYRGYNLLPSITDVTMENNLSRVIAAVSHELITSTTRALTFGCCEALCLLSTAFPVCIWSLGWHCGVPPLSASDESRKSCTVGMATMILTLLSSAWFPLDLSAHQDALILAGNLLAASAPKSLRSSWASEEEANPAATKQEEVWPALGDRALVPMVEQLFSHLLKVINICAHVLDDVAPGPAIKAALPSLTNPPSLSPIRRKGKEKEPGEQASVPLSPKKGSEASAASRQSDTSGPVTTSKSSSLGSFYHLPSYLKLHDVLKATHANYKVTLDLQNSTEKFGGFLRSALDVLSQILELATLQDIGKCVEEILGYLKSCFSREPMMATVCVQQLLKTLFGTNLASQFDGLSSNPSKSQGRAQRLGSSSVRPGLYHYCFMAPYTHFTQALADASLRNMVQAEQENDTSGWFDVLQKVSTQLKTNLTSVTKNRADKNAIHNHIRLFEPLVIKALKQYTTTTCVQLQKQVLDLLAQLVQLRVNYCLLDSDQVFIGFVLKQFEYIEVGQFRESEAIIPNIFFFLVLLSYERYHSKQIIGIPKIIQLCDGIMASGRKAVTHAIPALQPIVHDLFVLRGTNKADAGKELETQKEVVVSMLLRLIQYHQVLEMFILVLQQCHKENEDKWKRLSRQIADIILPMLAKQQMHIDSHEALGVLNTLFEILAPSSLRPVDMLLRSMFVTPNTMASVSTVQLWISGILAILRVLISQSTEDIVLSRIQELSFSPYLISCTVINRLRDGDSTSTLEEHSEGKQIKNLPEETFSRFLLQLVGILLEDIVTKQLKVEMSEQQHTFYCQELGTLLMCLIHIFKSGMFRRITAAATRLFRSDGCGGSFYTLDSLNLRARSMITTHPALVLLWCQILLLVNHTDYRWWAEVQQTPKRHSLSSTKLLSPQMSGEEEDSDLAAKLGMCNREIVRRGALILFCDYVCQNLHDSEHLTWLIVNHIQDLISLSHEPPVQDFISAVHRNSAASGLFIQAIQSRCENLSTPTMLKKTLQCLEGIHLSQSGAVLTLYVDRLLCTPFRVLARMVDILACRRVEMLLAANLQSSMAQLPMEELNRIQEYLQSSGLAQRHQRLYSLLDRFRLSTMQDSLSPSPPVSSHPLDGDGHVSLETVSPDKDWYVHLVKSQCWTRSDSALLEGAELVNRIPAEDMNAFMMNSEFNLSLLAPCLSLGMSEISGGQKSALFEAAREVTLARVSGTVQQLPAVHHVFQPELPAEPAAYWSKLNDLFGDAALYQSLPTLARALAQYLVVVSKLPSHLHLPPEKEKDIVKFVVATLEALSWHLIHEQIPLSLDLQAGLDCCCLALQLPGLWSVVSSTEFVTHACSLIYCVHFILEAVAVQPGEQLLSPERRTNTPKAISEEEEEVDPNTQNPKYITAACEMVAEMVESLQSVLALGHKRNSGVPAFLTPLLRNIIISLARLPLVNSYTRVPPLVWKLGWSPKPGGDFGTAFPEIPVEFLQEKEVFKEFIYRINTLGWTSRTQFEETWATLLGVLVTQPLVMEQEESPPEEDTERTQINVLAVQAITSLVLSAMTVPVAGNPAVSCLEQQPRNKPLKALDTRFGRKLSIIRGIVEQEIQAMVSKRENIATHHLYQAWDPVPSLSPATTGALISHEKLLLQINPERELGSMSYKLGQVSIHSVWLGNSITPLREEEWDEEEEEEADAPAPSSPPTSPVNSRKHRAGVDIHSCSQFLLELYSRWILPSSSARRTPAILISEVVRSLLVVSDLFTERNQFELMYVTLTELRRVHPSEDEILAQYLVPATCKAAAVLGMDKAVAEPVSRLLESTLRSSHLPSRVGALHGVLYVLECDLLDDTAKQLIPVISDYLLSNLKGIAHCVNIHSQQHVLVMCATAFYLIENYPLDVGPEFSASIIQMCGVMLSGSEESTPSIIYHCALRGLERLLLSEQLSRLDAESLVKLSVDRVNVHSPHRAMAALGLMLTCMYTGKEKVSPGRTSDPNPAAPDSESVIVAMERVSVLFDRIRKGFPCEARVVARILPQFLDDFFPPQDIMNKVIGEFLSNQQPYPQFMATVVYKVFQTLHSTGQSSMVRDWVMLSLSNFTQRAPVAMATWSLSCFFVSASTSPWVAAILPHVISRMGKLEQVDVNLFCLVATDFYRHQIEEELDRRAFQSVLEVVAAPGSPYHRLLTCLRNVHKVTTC
Pf apPOL block: Pf-apPOL DNA polymerase inhibition. actives 0.25% (n = 210,000). Recombinant Pf-apPOL, molecular beacon fluorescence, 1.5 h. inhibition, % at 10 µM
Numbers stand for hits; - = inactive; . = no result shown; + = active, no number; ! = a repeat was not active. Cut-off read from the data, not from the text of the source: active = inhibition above about 50%; inactive = the rest.

SMILES	mHTT CaM bind	Pf apPOL block
CC(C(=O)O)N1C(=O)C(=CC=Cc2ccco2)SC1=S (centres undefined)	-	91
Cc1ccc(-c2csc3c(=O)n(CC(=O)Nc4ccccc4)cnc23)cc1	-	-
CSc1nc2c(c(=O)[nH]1)C1(CCCCC1)Cc1ccccc1-2	-	-
Cc1cc(C)c(C(=O)N2CCC(CC(=O)N3CCCC3)CC2)[nH]1	-	-
Cc1nc(-c2cccc(NC(=O)C3CCCN(c4cc(-n5cccn5)ncn4)C3)c2)cs1 (centres undefined)	-	-
CCCC1CCC2(CC1)CC[C@H]2OC(=O)Nc1ccccc1OC (some centres undefined)	-	-
COc1ccc(C(=O)N2CCCC(c3ccnc(Nc4cccc(F)c4)n3)C2)c(OC)c1 (centres undefined)	-	-
CC(C)NC(=O)c1ccc(SCCN2CCCCC2)nc1	-	-
CC(NC(=O)Cc1cn(C)c2ncccc12)c1ccccc1 (centres undefined)	-	-
CC(=O)c1sc(=S)n(CCc2ccc(Cl)cc2)c1C	.	-
CCOc1ccc(/C=C2/C(=O)ON=C2C)cc1Br	-	-
COC(=O)C1Cc2ccc(Br)cc2C(=O)O1 (centres undefined)	-	-
CC(=O)N1CCc2cc(N3CC(C(=O)N(C)Cc4ccccc4)CC3=O)ccc21 (centres undefined)	-	-
CCc1nnc(NC(=O)CSc2nc(C(F)(F)F)cc(C)c2C#N)s1	-	-
Cc1cc(C)cc(NC(=O)C2CC(=O)N(CCc3c[nH]c4ccc(Cl)cc34)C2)c1 (centres undefined)	100	-
COc1ccc(NC(=O)C2CCN(C(=O)c3ccc(F)cc3)CC2)c(OC)c1	-	-
COc1ccc2nc(C)cc(N)c2c1	-	-
CCC(=O)Nc1c2c(nn1-c1ccccc1C)CSC2	-	-
COc1ccc(C2NC(=O)NC(C)=C2C(=O)Nc2ccc(C)c(Cl)c2)cc1OC (centres undefined)	54	-
Cc1ccccc1-c1nc2c([nH]1)c(=O)n(C)c(=O)n2C	-	-
COc1ccc(C2=Nc3ccc(Br)cc3NC(c3ccncc3)=N2)cc1	-	-
Cc1oc2cc3oc(=O)c4c(c3cc2c1C)CCC4	-	58.3
CCCC(=O)NC(c1ccco1)c1cc([N+](=O)[O-])c2cccnc2c1O (centres undefined)	100	-
CCOC(=O)Cc1csc(NC(=O)Cn2cnc(-c3ccc(OC)cc3)cc2=O)n1	-	-
Cc1cccc(N2CC(C(=O)Nc3ccccc3F)CC2=O)c1 (centres undefined)	-	-
SMILES	mHTT CaM bind	Pf apPOL block
CCn1c(=O)c2cc(C(N)=O)nn2c2ccccc21	-	-
O=C(NCc1ccco1)Nc1ccc2nc(-c3ccco3)c(-c3ccco3)nc2c1	96	-
NCCNc1ccc([N+](=O)[O-])cc1C(=O)Nc1cccc(Cl)c1	-	-
O=C1CSC(=O)N1CCOc1ccc(F)cc1	-	-
O=C(CS(=O)(=O)Cc1ccccc1)Nc1nc(-c2cc3ccccc3o2)cs1	-	-
Cc1ccc(NC(=O)Cn2c(=O)n(-c3ccccc3)c3ncccc32)c(C)c1	-	-
O=C1NC(=Nc2ccccc2)S/C1=C\c1ccc(-c2ccccc2[N+](=O)[O-])o1	-	-
Oc1ccccc1-c1cc(-c2cccc(Br)c2)n[nH]1	96	-
Cc1cc(C)cc(NC(=O)N2CCc3c(c(COCc4cccc(F)c4)nn3C)C2)c1	-	-
O=C(Nc1cc(Cl)ccc1O)c1cccc(S(=O)(=O)N2CCCC2)c1	51	-
COc1ccc(C2CC(c3cccc(F)c3)=NN2C(=O)CN2CCC(C)CC2)cc1 (centres undefined)	-	-
Cc1ccc(C)c(S(=O)(=O)NCCC2CCN(C(=O)c3ccc(F)cc3)CC2)c1	61.1	-
Cc1cc(C(=O)NC(C(=O)O)C(C)C)co1 (centres undefined)	-	.
CC(=O)NC(c1ccc(Cl)cc1)c1cc(Cl)c2cccnc2c1O (centres undefined)	74	-
CCOc1cc(/C=C2\C(=O)ON=C2C)cc(Br)c1OCc1ccc(F)cc1	75.0	-
COc1cccc(C2C3=C(Nc4ncnn42)c2ccccc2OC3c2cccc(F)c2)c1 (centres undefined)	-	-
CCCCCCN1C[C@H](n2cc(C3CC3)nn2)[C@@H](O)C[C@@H]1c1ccc(C)cc1	77	-
COc1ccccc1CNS(=O)(=O)c1ccc2[nH]c3c(c2c1)CCCCC3	98	-
O=C(NCc1ccco1)c1cn(CC2CCCO2)cc2c(=O)n(-c3ccccc3)nc1-2 (centres undefined)	-	-
COc1cc(/C=C2\C(=O)ON=C2C)cc(Br)c1OCc1cccc(F)c1	51.0	-
CC(C)C1C(=O)N(Cc2cn(CCC3OCCO3)nn2)CCS(=O)(=O)N1Cc1ccc(-c2cccc(CO)c2)cc1 (centres undefined)	-	-
CC(C)c1ccc(C(=O)Nc2nnc3ccccn23)cc1	64.8	-
CC1(C)CC(=O)C2=C(C1)N=C1c3ccccc3C(=O)C1C2c1cccc([N+](=O)[O-])c1 (centres undefined)	51!	-
Cn1nc(-c2ccccc2)cc1C(=O)N1CCN(c2ccccn2)CC1	-	-
O=C(NC1CCCC1)C1CC(=O)N(CCc2c[nH]c3ccc(Cl)cc23)C1 (centres undefined)	65	-
SMILES	mHTT CaM bind	Pf apPOL block
COc1ccc(C=CC(=O)N2CCc3cc(OC)c(OC)cc3C2COc2ccc3c(C)cc(=O)oc3c2)cc1OC (centres undefined)	69	-
O=[N+]([O-])c1cc(C(F)(F)F)cc([N+](=O)[O-])c1NCCCn1ccnc1	.	-
COC(=O)c1ccc(NS(=O)(=O)c2ccc3[nH]c4c(c3c2)CCCC4)cc1	-	-
Cn1c(C(=O)NC(C)(C)C)cc2c1CCN(Cc1cccc(F)c1)C2	-	-
O=C(O)CCCCCN1C(=O)C(=Cc2ccc3c(c2)OCO3)SC1=S	51.6	-
CNC(=O)c1cc(Nc2nnc(-c3ccc(O)cc3)c3ccccc23)ccc1OC	-	-
C/C(=N/Nc1nnc(C)c(=O)[nH]1)C(=O)O	+	.
Cc1ccc(-c2ccc(CN3C(CC(C)C)C(=O)N(Cc4cn(CCC5OCCO5)nn4)CCS3(=O)=O)cc2)cc1 (centres undefined)	-	-
COc1ccc(NC2=CC(=NS(=O)(=O)c3ccc(C)cc3)c3ccccc3C2=O)cc1	-	-
CC(=O)N1CCc2sc(S(=O)(=O)Nc3cc(Cl)ccc3C)cc2C1	-	-
COc1ccccc1-c1nc(C2CCN(C(=O)Cc3cccc4ccccc34)CC2)no1	-	-
O=C(Nc1ccc(F)cc1)C1CC(=O)N(CCc2c[nH]c3ccc(F)cc23)C1 (centres undefined)	-	-
Cc1nc(CNC(=O)C2CCN(C(=O)Nc3ccc(C)c(C)c3)CC2)cs1	-	-
COc1cccc(C(=O)N2CCC(CCOc3ccccc3)CC2)c1	-	-
O=C(Nc1c(C(=O)NCc2cccnc2)cnn1-c1ccccc1Cl)c1ccccc1Cl	-	-
COc1ccccc1-n1cnc2cc(NC(=O)c3cc(OC)c(OC)c(OC)c3)ccc21	-	-
Cc1ccc(NC(=O)C2CCCN(C(=O)c3ccc(F)c(F)c3)C2)cc1 (centres undefined)	-	-
CC(C)c1c(C2CCN(C(=O)NC3CCCCC3)CC2)noc1N	-	-
Cc1cccc(N2COc3cc4c(cc3C2)OCO4)c1	59.0	-
O=C1OC(c2cccc(I)c2)=N/C1=C\c1ccc(Br)o1	-	-
